Results reported in PubChem BioAssay.
Active and inactive are the calls of the source.

Assays:
[1] = biological target: Albumin (Bos taurus) (UniProt P02769); experiment: bovine serum albumin binders on microarray, profiling panel, artefact control for SMM control protein annotation, biochemical, small-molecule microarray, Alexa647 label, 635/667 nm fluorescence (AID 1118); details: BSA-A647 binding, fluorescence 635 nm, higher = more signal;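 further: score merges 667 nm emission intensity and signal-to-noise per printed compound spot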
Albumin (Bos taurus), sequence (P02769 whole entry, looked up): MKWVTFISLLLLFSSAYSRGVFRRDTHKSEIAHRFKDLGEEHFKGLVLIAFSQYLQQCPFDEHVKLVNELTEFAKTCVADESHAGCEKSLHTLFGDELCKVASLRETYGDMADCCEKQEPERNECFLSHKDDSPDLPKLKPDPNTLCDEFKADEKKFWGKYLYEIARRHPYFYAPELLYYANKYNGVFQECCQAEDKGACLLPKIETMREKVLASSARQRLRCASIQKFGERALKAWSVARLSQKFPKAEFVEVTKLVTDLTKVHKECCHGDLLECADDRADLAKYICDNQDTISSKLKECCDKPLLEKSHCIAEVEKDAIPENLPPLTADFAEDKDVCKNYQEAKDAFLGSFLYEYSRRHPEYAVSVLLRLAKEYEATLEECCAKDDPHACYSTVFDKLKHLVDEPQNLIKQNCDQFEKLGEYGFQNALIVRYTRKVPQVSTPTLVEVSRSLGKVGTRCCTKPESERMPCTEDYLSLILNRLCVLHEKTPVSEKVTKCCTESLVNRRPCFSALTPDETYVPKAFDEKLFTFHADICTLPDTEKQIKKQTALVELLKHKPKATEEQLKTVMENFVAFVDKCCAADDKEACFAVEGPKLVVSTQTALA

[2] = small-molecule microarray binders of probe aXIP, primary screen, biochemical, NeuroSMM set, 635/667 nm fluorescence (AID 1119); details: higher = more signal, called active from +8 up or from −8 down;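 further: probe is the protein aXip251-270 applied at 1 µg/mL to compound-printed slides; binding of probe to printed compounds measured as 667 nm fluorescence plus signal to noise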
[3] = small-molecule binders of probe aNOTCH3, primary screen, biochemical, small-molecule microarray, 635/667 nm fluorescence (AID 1120); details: higher = more signal;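 further: probe is a biotin-tagged antibody raised against NOTCH3 rather than NOTCH3 protein; score merges spot fluorescence near 667 nm with spot signal to noise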
[4] = small-molecule binders of probe aNOTCH2, primary screen, biochemical, small-molecule microarray, 635/667 nm fluorescence (AID 1121); details: higher = more signal;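 further: score merges feature fluorescence read at 667 nm with its signal to noise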
[5] = biological target: Carbonic anhydrase 2 (Homo sapiens) (UniProt P00918); experiment: CAII small-molecule binders, profiling panel, biochemical, small-molecule microarray, Alexa647-labelled CAII (AID 1122); details: CAII-A647 binding fluorescence, higher = more signal
[6] = COS7 lysate on small-molecule microarray, probe aHis, 635 nm (AID 1123); details: COS7 cell lysate, fluorescence, higher = more signal;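 further: z-score combines 667nm fluorescence intensity with signal-to-noise per printed compound spot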
[7] = compound binding in COS7 lysate, probe aLAP1, primary screen, cell lysate, small-molecule microarray (AID 1124); details: probe aLAP1, fluorescence, higher = more signal;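 further: lysate comes from COS7 cells expressing LAP1 and is applied at 0.3 µg/mL; score merges spot fluorescence near 667 nm with signal-to-noise over triplicate slides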
[8] = test system: Sam68 (KHDRBS1); experiment: Sam68 small-molecule binders, primary screen, biochemical, small-molecule microarray, 635 nm fluorescence (AID 1125); details: small-molecule microarray binding, higher = more signal;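 further: score merges 667 nm channel intensity with signal to noise over triplicate slides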
[9] = test system: Chordin-like protein 2 (CHRDL2); experiment: CHRDL2 small-molecule binders, primary screen, biochemical, small-molecule microarray, 635 nm fluorescence (AID 1126); details: small-molecule microarray binding, fluorescence 635 nm; higher = more signal;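 further: printed compound slides probed with Chrdl2 protein at 4 µg/mL for 1 h at 4 C; score merges 667 nm emission intensity with signal to noise over three replicate slides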
[10] = biological target: Concanavalin-A (Canavalia ensiformis) (UniProt P02866); experiment: ConA small-molecule binders, primary screen, artefact control for SMM control protein annotation, biochemical, small-molecule microarray, Alexa647 label, 635 nm (AID 1127); details: ConA-A647 binding fluorescence, higher = more signal;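 further: z combines 667 nm emission intensity with signal-to-noise across three replicate slides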
Concanavalin-A (Canavalia ensiformis), sequence (P02866 whole entry, looked up): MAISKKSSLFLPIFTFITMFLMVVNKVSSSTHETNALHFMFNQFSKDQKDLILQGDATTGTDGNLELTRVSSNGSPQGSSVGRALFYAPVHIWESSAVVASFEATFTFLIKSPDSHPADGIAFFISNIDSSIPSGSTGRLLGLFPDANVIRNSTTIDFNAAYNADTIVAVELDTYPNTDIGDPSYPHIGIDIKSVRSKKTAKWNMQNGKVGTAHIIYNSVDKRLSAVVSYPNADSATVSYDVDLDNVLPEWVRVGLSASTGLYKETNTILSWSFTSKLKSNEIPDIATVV

[11] = anti-His antibody binders, primary screen, artefact control for SMM control protein annotation, biochemical, small-molecule microarray, 635 nm fluorescence (AID 1128); details: anti-His Alexa647 antibody binding, higher = more signal;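 further: score merges feature fluorescence with signal-to-noise for each printed compound spot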
[12] = test system: Human papillomavirus type 1a E7 protein (residues 1-88); experiment: HPV1a E7 small-molecule binders, primary screen, biochemical, small-molecule microarray, residues 1-88, 635 nm (AID 1129); details: small-molecule microarray binding, fluorescence 635 nm; higher = more signal
[13] = biological target: Focal adhesion kinase 1 (Homo sapiens) (UniProt Q05397); experiment: small-molecule microarray binders of FAK, primary screen, biochemical, 635/667 nm fluorescence, BSA, DTT (AID 1130); details: PTK2 binding, 635 nm fluorescence, higher = more signal;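 further: composite of spot emission at 667 nm and signal to noise over triplicate slides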
Focal adhesion kinase 1 (Homo sapiens), sequence (Q05397 whole entry, looked up): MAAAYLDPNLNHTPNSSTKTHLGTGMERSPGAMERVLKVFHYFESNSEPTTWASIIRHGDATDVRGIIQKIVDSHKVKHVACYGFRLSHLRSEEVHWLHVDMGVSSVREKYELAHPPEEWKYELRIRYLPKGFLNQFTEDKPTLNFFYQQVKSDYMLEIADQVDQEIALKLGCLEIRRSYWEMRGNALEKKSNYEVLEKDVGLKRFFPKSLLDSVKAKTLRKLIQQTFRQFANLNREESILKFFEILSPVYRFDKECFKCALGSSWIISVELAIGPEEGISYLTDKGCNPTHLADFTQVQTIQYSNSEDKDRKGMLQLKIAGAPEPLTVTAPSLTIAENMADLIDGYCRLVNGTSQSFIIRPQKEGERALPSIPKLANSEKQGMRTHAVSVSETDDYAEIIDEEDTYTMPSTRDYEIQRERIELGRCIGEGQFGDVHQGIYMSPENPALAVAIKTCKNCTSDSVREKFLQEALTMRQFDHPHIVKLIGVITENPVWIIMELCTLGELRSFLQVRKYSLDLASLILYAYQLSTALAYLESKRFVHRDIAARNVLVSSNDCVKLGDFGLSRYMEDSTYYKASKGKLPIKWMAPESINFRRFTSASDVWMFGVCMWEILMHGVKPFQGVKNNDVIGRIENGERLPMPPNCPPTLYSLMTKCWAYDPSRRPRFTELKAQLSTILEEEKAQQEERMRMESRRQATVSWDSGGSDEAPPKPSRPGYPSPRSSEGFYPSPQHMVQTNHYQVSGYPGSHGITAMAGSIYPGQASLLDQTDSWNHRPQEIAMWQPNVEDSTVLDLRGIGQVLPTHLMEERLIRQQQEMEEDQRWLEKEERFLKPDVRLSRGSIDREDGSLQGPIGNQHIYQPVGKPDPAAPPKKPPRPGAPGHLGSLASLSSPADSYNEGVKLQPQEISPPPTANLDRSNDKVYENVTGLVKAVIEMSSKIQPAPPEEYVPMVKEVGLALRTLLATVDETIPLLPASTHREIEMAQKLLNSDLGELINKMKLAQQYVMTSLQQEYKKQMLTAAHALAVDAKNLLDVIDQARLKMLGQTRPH

[14] = test system: Fibrinogen (Alexa647-labelled); experiment: fibrinogen binders on compound microarrays, profiling panel, artefact control for SMM control-protein annotation, biochemical, small-molecule microarray, 635/667 nm fluorescence (AID 1131); details: fibrinogen-A647 binding fluorescence, higher = more signal;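 further: z-score merges 667 nm fluorescence with per-spot signal-to-noise over triplicate slides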
[15] = biological target: Follistatin (Homo sapiens) (UniProt P19883); experiment: follistatin binders on small-molecule microarrays, primary screen, biochemical, small-molecule microarray, 635/667 nm fluorescence (AID 1132); details: FST binding, 635 nm fluorescence, higher = more signal
Follistatin (Homo sapiens), sequence (P19883 whole entry, looked up): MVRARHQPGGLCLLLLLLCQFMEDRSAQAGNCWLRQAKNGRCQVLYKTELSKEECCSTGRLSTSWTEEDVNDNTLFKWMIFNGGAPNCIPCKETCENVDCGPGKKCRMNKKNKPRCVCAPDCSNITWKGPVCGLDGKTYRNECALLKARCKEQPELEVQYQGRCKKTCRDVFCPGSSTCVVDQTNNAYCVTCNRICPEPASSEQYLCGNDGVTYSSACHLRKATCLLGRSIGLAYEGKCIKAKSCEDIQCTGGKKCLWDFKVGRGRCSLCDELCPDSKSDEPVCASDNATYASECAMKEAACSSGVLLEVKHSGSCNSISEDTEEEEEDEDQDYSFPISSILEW

[16] = biological target: Fibroblast growth factor 2 (Homo sapiens) (UniProt P09038); experiment: FGF2 binders on small-molecule microarrays, primary screen, biochemical, small-molecule microarray, 635/667 nm fluorescence (AID 1133); details: small-molecule microarray binding, FGF2, fluorescence 635/667; higher = more signal
Fibroblast growth factor 2 (Homo sapiens), sequence (P09038 whole entry, looked up): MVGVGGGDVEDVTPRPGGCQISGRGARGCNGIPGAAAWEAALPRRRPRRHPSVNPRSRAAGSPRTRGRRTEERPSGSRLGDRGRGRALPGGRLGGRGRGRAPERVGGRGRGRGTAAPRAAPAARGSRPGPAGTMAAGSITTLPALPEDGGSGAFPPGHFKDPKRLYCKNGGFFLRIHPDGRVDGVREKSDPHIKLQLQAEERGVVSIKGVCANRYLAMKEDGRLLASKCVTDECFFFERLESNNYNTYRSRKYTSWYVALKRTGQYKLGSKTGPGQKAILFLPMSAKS

[17] = mitochondrial membrane potential change in A549 cells, profiling panel, cell-based, JC-1 fluorescence, basal, 24 h, 100 nL (AID 1138); details: higher = more signal;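 further: A549 lung adenocarcinoma cells under basal conditions with no added stimulus; test concentration not given here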
[18] = test system: Lefty1; experiment: Lefty1 binders on small-molecule microarrays, primary screen, biochemical, small-molecule microarray, 635/667 nm fluorescence (AID 1139); details: small-molecule microarray binding, fluorescence 635/667; higher = more signal
[19] = test system: wheat germ agglutinin (Triticum aestivum), Alexa647-labelled; experiment: wheat germ agglutinin binders on compound microarrays, profiling panel, artefact control for SMM control-protein annotation, biochemical, small-molecule microarray, 635/667 nm fluorescence (AID 1140); details: WGA-A647 binding, 635 nm fluorescence, higher = more signal;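 further: score merges 667 nm feature emission with signal to noise over triplicate slides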
[20] = biological target: Luciferin 4-monooxygenase (Photinus pyralis) (UniProt P08659); experiment: firefly luciferase enzyme inhibitors, primary screen, biochemical, luminescence, purified enzyme, 2006 set (AID 1141); details: SteadyGlo luminescence, 30 min, higher = more signal, called active from +8 up or from −8 down;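 further: cell-free assay with purified firefly luciferase at 100 ng per well in PBS; test concentration not given here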
Luciferin 4-monooxygenase (Photinus pyralis), sequence (P08659 whole entry, looked up): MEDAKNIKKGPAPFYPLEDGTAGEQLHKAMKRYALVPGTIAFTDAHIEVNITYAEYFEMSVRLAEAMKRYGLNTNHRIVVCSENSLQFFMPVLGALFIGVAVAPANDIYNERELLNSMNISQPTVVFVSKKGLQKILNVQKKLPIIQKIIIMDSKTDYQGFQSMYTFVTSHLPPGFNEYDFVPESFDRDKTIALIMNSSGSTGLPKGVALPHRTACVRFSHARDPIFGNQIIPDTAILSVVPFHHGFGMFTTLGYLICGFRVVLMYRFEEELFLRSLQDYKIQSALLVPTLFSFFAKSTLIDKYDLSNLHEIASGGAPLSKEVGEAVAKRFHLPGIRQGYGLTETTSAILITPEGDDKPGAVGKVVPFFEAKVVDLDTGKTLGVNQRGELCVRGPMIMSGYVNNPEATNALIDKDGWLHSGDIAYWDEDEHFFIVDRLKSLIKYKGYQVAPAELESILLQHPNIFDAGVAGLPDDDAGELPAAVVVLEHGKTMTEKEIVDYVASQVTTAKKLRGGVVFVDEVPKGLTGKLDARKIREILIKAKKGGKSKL

Compound	composite z-score [1]	composite Z-score [2]	composite z-score [3]	composite z-score [4]	composite z-score [5]	composite z-score [6]	composite z-score [7]	composite z-score [8]	composite z-score [9]	composite z-score [10]	composite z-score [11]	composite z-score [12]	composite z-score [13]	composite z-score [14]	composite z-score [15]	composite z-score [16]	z-score [17]	composite z-score [18]	composite z-score [19]	z-score [20]
CCN1C(=O)[C@H]2[C@H]3[C@H](O)[C@H](O)CC(=NOCC[C@@H]4C=C[C@H](OC(C)=O)[C@@H](COC(C)=O)O4)[C@@H]3CC[C@H]2C1=O	0.541	0.501 (inactive)	-0.149	-0.12	0.385	0.305	0.256	0.214	0.63	0.544	0.535	0.311	0.39	0.936	0.472	0.419	-0.812	0.298	0.97	0.838 (inactive)
CCOC(=O)[C@H](CC(C)C)NC(=O)CCC1CC(OC(=O)NCCc2ccc(F)cc2)CC2(CCCC(COC(=O)NCc3cccc4ccccc34)O2)O1 (stereo not given in full)	0.426	-0.275 (inactive)	-0.235	0.12	0.276	0.96	-0.138	0.695	0.282	0.873	0.229	0.982	0.2	0.279	1.27	0.634	0.755	0.774	0.0787	0.6 (inactive)
O=C1C[C@@H](O)[C@@H](O)[C@@H]2[C@@H]3C(=O)N(C4CCCCC4)C(=O)[C@@H]3CC[C@@H]12	0.337	-0.228 (inactive)	-0.104	-0.198	0.167	0.798	-0.244	0.546	0.36	0.448	0.69	0.54	-0.0599	0.705	0.373	0.134	0.457	0.66	0.282	0.137 (inactive)
C#CCCCON=C1C[C@@H](O)[C@@H](O)[C@@H]2[C@@H]3C(=O)N(CC)C(=O)[C@@H]3CC[C@H]12	-0.0021	0.52 (inactive)	-0.118	-0.148	0.728	1.35	0.187	0.866	-0.0382	-0.357	1.93	0.286	-0.442	0.636	-0.473	-0.0374	-0.27	0.162	1.07	0.0384 (inactive)
O=C1C=C[C@@H](O)[C@@H]2[C@@H]3C(=O)N(Cc4ccccc4)C(=O)[C@@H]3CC[C@@H]12	0.22	-0.5 (inactive)	0.21	-0.132	-0.0331	0.556	-0.139	0.0888	0.482	0.619	0.0502	0.673	0.168	0.394	0.415	0.484	0.831	0.314	0.228	-0.505 (inactive)
O=C1[C@H]2CCn3c(=O)n(Cc4cc5c(cc4Cl)OCO5)c(=O)n3[C@H]2[C@H](O)[C@@H]2O[C@H]12	0.662	-0.0662 (inactive)	-0.15	-0.14	0.29	0.242	-0.14	-0.435	0.716	-0.0737	0.85	-0.542	-0.255	0.855	0.596	0.299	-0.512	0.298	0.176	-1.44 (inactive)
O=C1[C@H]2[C@H]3[C@H](O)[C@H](O)CC(=NO[C@@H]4O[C@H](CO)[C@@H](O)[C@H](O)[C@H]4O)[C@@H]3CC[C@H]2C(=O)N1C1CCCCC1	-0.156	0.178 (inactive)	0.0876	-0.141	-0.121	0.139	-0.1	0.317	0.629	0.601	-0.293	0.486	-0.0408	0.384	0.284	0.415	0.76	0.578	0.0714	-0.33 (inactive)
CCOC(=O)[C@H](CC(C)C)NC(=O)CCC1CC(OC(=O)NCc2ccc3c(c2)OCO3)CC2(CCCC(COC(=O)NCCOC)O2)O1 (stereo not given in full)	-0.398	-0.0756 (inactive)	0.0208	-0.166	0.152	0.57	0.0898	0.911	0.293	0.858	0.418	0.758	-0.379	0.942	0.589	0.725	-0.119	0.847	0.609	0.713 (inactive)
CCc1cc2c(nc1CC)CCN(CCC(C)=NOC[C@@H](C)[C@H](OCc1ccccc1)C(C)C)C2	0.742	0.551 (inactive)	-0.443	-0.135	-0.25	-0.171	-0.383	-0.16	-1.05	-1.12	2.64	-0.684	-0.846	-1.69	-0.862	-1.39	0.874	-0.465	-0.323	-1.77 (inactive)
CO[C@H]1COC(=O)[C@H](CCSC)NC(=O)CC=C[C@@H](C)[C@H](OC)COC(=O)[C@@H](OCc2ccccc2)C=C[C@@H]1C	-0.798	1.04 (inactive)	-0.043	-0.153	-0.173	-0.919	0.0916	0.835	1.45	-0.257	0.657	0.116	-0.0918	-0.84	1.23	0.689	-1.19	1.3	-0.36	1.28 (inactive)
